# Experimental data taken from PubChem BioAssay AID1376 (SRMLSC, 2008).
# Among all 220,000 compounds or so, about 530 (0.24%) were called active. No stated cut-off is given here; in the data, active means inhibition above about 13%; inconclusive means no clear call, values can overlap the other calls; inactive means below that. The entries come from a sample that favours actives as a whole. Potency and affinity values are given separately.
# Molecular target: Bifunctional protein GlmU (Mycobacterium tuberculosis (strain ATCC 25618 / H37Rv)) (UniProt P9WMN3)
# Sequence (P9WMN3 whole entry, looked up): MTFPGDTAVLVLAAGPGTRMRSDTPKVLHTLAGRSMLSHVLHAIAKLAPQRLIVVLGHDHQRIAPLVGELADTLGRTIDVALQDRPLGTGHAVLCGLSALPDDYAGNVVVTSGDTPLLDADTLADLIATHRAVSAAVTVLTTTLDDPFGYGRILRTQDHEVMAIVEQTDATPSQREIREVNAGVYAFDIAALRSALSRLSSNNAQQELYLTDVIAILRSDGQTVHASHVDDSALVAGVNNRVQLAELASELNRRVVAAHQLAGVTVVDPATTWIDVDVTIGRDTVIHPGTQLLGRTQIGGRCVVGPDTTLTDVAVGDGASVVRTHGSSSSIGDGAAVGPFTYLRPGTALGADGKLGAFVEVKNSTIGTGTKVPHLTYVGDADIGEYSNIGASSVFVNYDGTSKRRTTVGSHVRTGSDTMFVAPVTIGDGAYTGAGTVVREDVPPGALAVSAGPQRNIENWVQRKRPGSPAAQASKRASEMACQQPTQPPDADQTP
# Test: inhibition of mycobacterial GlmU enzyme – biochemical, glucosamine-1-phosphate acetyltransferase (AID 1376);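 further: 0% = complete reaction with vehicle and 100% = reaction without substrate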
# Conditions: M. tuberculosis GlmU acetyltransferase enzyme assay; stronger effect = higher value;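 tested at 30 µM in the primary screen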
row,SMILES,inhibition
1,CCCc1cc(NCC2CCCO2)n2c(nc3ccccc32)c1C#N (configuration not stated),7.14% (inactive)
2,COc1ccc(S(=O)(=O)N2CCCN(S(=O)(=O)c3ccc(OC)cc3C)CC2)c(C)c1,4.67% (inactive)
3,CC(=C\c1ccccc1)/C=C1/SC(=S)N(C(C(=O)O)C(C)C)C1=O (configuration not stated),5.39% (inactive)
4,CN1CCN(c2ccc([N+](=O)[O-])c(Sc3nncn3C)c2)CC1,-2.97% (inactive)
5,CCC(C)(C)NC(=O)C(c1ccccc1)N(Cc1cccnc1)C(=O)c1csnn1 (configuration not stated),0.49% (inactive)
6,CC(C)OC(=O)CSc1nc(N)c(C#N)c(-c2ccco2)c1C#N,-3.1% (inactive)
7,COc1ccc(-c2cc3nc(-c4ccccc4)cc(N4CCC5(CC4)OCCO5)n3n2)cc1,5.97% (inactive)
8,Cc1nnsc1C(=O)Nc1ccc(Cl)cc1,5.53% (inactive)
9,Cc1cccc(NC(=O)c2ccc(COc3ccc4ccccc4c3)o2)n1,-0.95% (inactive)
10,N/C(=N\S(=O)(=O)c1cc(C(F)(F)F)cc(C(F)(F)F)c1)c1cccs1,13.9% (active)
11,COC(=O)C1=C2c3[nH]c4ccccc4c3CCN2C(=O)CC1,-2.64% (inactive)
12,O=C(O)c1ccc(/C=C/c2nc3sc4c(c3c(=O)[nH]2)CCC4)cc1,2.03% (inactive)
13,Cc1sc2ncnc(OCC(=O)N3CCN(S(=O)(=O)c4ccccc4)CC3)c2c1C,-1.45% (inactive)
14,Cc1nc(NC(N)=S)sc1C(=O)Nc1ccccc1,14.8% (active)
15,O=c1cc2c(=O)oc3cc(O)c(O)oc3c2c(O)c1O,16.8% (active)
16,CCN(CC)C(=O)Cc1c(O)c2ccccc2[nH]c1=O,1.17% (inactive)
17,O=C(Nc1cccc(NC(=O)c2nccc3ccccc23)c1)c1ccco1,-1.26% (inactive)
18,CCc1nc2ccccc2[nH]1,-1.65% (inactive)
19,Cc1nc2ccccc2cc1C(=O)N/N=C/c1cccc([N+](=O)[O-])c1,1.15% (inactive)
20,CCC1=NN(C(=O)c2ccc(Br)cc2)C(O)(c2ccccc2)C1 (configuration not stated),1.41% (inactive)
21,CNC(=O)COC(=O)CCC(=O)c1cccs1,4.98% (inactive)
22,COc1ccc(/C=C2\SC(=S)N(C(Cc3ccccc3)C(=O)O)C2=O)cc1 (configuration not stated),1.51% (inactive)
23,COc1ccc2ccccc2c1C1CC(=O)N2CN(C3CCCCC3)CSC2=C1C#N (configuration not stated),7.17% (inactive)
24,CCCc1ccc(C(=O)NNc2cc(Cl)ccc2Cl)cc1,2.48% (inactive)
25,CCSC1=NCCN1C(=O)c1c(-c2ccccc2Cl)noc1C,4.4% (inactive)

row,SMILES,inhibition
1,COc1cc2c(cc1OC)C(SC)=NC(C)(C)C2,8.72% (inactive)
2,CCCCCCNCc1c(F)cccc1Cl,-1.27% (inactive)
3,Cc1cc(/C=N/NC(=O)c2cccc(F)c2)c(C)n1-c1ccccc1,0.73% (inactive)
4,O=C(O)c1ccc2c3c(cccc13)C(=O)N(c1ccccc1)C2=O,5.53% (inactive)
5,O=C(CN1N=C(c2ccccc2)CCC1=O)NCCN1CCc2ccccc2C1,-1.06% (inactive)
6,Nc1nc2n(n1)C(c1ccc(F)cc1)CC(c1ccc(F)cc1)N2 (configuration not stated),-1.02% (inactive)
7,Cc1ccc(N2C(=O)NC(=O)/C(=C\c3ccc([N+](=O)[O-])o3)C2=O)cc1,12.4% (inactive)
8,CCCCCC(=O)c1c(C)[nH]c(C(=O)OCC)c1C,2.82% (inactive)
9,COc1cccc(/C=N/n2c(-c3ccco3)nc3ccccc3c2=O)c1OC,-2.22% (inactive)
10,CC1(C(=O)OCC(=O)Nc2ccc3ccccc3c2)CC1(Cl)Cl (configuration not stated),0.98% (inactive)
11,O=C(/C=C/NNC(=O)c1cccc(Br)c1)c1cccc(Br)c1,12.9% (active)
12,O=C(CNCC1CCCO1)N1CCCc2ccccc21 (configuration not stated),1.14% (inactive)
13,O=S(=O)(O)c1cccc(N=Nc2c(O)ccc3ccccc23)c1,3.89% (inactive)
14,COCCNC(=O)C1c2ccccc2C(=O)N(CCOC)C1c1ccc(F)cc1 (configuration not stated),1.96% (inactive)
15,O=C(O)C(Cc1ccccc1)N1C(=O)/C(=C/c2ccccc2)SC1=S (configuration not stated),7.96% (inactive)
16,CC(C)=C1C(=O)NN(c2cccc(Cl)c2)C1=O,3.03% (inactive)
17,C=CCOc1ccc(C2C(C(=O)c3ccco3)=C(O)C(=O)N2c2nnc(C)s2)cc1 (configuration not stated),-3.01% (inactive)
18,CC(=O)c1ccc(S(=O)(=O)N2CCN(C(=O)/C=C/c3ccc4ccccc4n3)CC2)cc1,14.1% (active)
19,CCOC(=O)c1cnc(-n2nc(C)cc2C)nc1Oc1ccccc1F,-3.61% (inactive)
20,O=C(Nc1ccc2nc(-c3ccco3)c(-c3ccco3)nc2c1)N1CCCCCC1,14.8% (active)
21,O=C(CN1C(=O)S/C(=C\c2ccccc2)C1=O)NNC(=O)c1ccccc1O,6.78% (inactive)
22,Cc1ccc(C(=O)NCc2ccccn2)cc1Cl,-4.77% (inactive)
23,Cn1c(SCc2ccccn2)nnc1-c1cnccn1,13.4% (active)
24,CCCCOc1ccc(Cc2n[nH]c(=S)n2N)cc1,12.8% (active)
25,O=[N+]([O-])c1ccc(Cl)c2c1C1C=CCC1C(c1ccccn1)N2 (configuration not stated),3.42% (inactive)

row,SMILES,inhibition
1,Cc1ccc(N2C(=O)c3cccc4c(C(=O)O)ccc(c34)C2=O)cc1,-2.11% (inactive)
2,O=[N+]([O-])c1ccc2[nH]nc(-c3ccccc3)c2c1,4.82% (inactive)
3,Cc1ccc(OCC(=O)Nc2ccc3c(c2)OCO3)c(C)c1,7.84% (inactive)
4,c1ccc(-n2nnc(-c3cccnc3)n2)cc1,1.76% (inactive)
5,CC1CN(c2ccc([N+](=O)[O-])c(NCCOc3ccccc3)c2)CCN1 (configuration not stated),1.45% (inactive)
6,O=C(CCSc1ccccc1)Nc1nnc(-c2ccccc2)o1,-1.24% (inactive)
7,CCCCn1c(-c2csc(C(C)C)c2)n[nH]c1=S,-1.43% (inactive)
8,CCCC(c1nnnn1CC(=O)OCC)N(Cc1cc2ccc(C)cc2[nH]c1=O)C1CCCC1 (configuration not stated),7.33% (inactive)
9,CCSc1ccccc1C(=O)NC1CCCCC1,2.94% (inactive)
10,CN(C)S(=O)(=O)c1cccc(NC(=O)NCCCl)c1,8% (inactive)
11,COc1ccccc1NC(=O)N1CCC(c2nnc(SCC(N)=O)n2C)CC1,5.75% (inactive)
12,CCOC(=O)Cc1csc(NC(=O)c2ccco2)n1,4.22% (inactive)
13,COc1cc(OC)c(OC)cc1CN1CCC(O)CC1,0.1% (inactive)
14,O=C(CSc1nnc(-c2ccccc2Cl)n1Cc1ccco1)Nc1ccc2c(c1)OCCO2,-6.82% (inactive)
15,N#CC12CNCC1CN=N2 (configuration not stated),15.5% (active)
16,O=C(NCc1ccco1)c1cccc(-c2nnc(-c3ccccc3)o2)c1,-0.42% (inactive)
17,Cc1csc(NC(=O)c2sc3nc(-c4cccs4)ccc3c2N)n1,0.71% (inactive)
18,COc1ccc(N2C(=O)CC(C3CCCO3)C2=O)cc1 (configuration not stated),6.39% (inactive)
19,CC(C)N1CCc2c(sc(NC(=O)c3cc(-c4cccs4)nc4ccccc34)c2C(N)=O)C1,-3.1% (inactive)
20,Cc1ccccc1NC(=O)CN1C(=O)S/C(=C\c2ccc(-c3cccc(C(=O)O)c3C)o2)C1=O,-5.01% (inactive)
21,Cc1cc(/C=N/Nc2ccc([N+](=O)[O-])cn2)c(C)n1-c1ccc(C(=O)O)cc1,18.4% (active)
22,CC(C)c1nnc(NC(=O)CCC(=O)N2CCN(Cc3ccccc3)CC2)s1,3.04% (inactive)
23,COC(=O)c1c(C)oc2cc(Br)c(OCC(=O)C(C)(C)C)cc12,-1.38% (inactive)
24,CCOc1ccc(Cc2n[nH]c(=S)n2N)cc1,1.55% (inactive)
25,CCn1c(C)cc(/C=C2/SC(=S)NC2=O)c1C,1.44% (inactive)

row,SMILES,inhibition
1,O=C1NC(=O)N(c2ccccc2)C(=O)/C1=C/c1ccoc1,-0.64% (inactive)
2,C#CCCOC(=O)N1C2=NC(C(=O)OC)=C(C(=O)OC)[C@@H]3N(CC=C)c4ccccc4[C@]23C[C@H]1C(=O)OC,-1.18% (inactive)
3,O=C(c1cccc(Cl)c1)N1CCN(Cc2c[nH]c3ccccc23)CC1,7.63% (inactive)
4,Cn1c(O)c(C=NC2CC(C)(C)NC(C)(C)C2)c(=O)n(C)c1=O,1.39% (inactive)
5,CCOC(=O)Cn1c(-c2ccccc2)ccc(C#N)c1=O,-5.69% (inactive)
6,Cc1cc(C)c2c(=O)n(CC(=O)Nc3ccc(Cl)cc3)sc2n1,13% (active)
7,COc1ccc(OC)c(NC(=O)NC2(C(F)(F)F)Oc3ccccc3O2)c1,-3.98% (inactive)
8,Cc1cc(C)c(S(=O)(=O)/N=C2\C=CC(=O)C(Cl)=C2)c(C)c1,14.5% (active)
9,O=C(Nc1ccc(N2CCN(C(=O)c3cccs3)CC2)cc1)c1cccnc1,-0.33% (inactive)
10,Cc1ccc2c(C(=O)CN3CCN(c4ccccc4)CC3)c(C)[nH]c2c1,14.3% (active)
11,Cc1cc(C(C)(C)C)oc1C(=O)N(CC(=O)NC1CCCC1)Cc1ccccc1,-0.33% (inactive)
12,Cc1c(Cl)cc(-n2cnnn2)cc1[N+](=O)[O-],0.95% (inactive)
13,COc1cccc(N=Nc2c(=O)[nH]n3c(=O)cc(C)[nH]c23)c1,13% (active)
14,CCc1nnc2n1N=C(c1ccc([N+](=O)[O-])cc1)CS2,-0.05% (inactive)
15,CCCCCC/C(C)=C1/SC(=S)NC1=O,-3.54% (inactive)
16,CSC1=NSC2=NC(=O)/C(=C/c3coc4ccccc4c3=O)C(=N)N12,8.95% (inactive)
17,CCNCCNc1ccc(Cl)cc1[N+](=O)[O-],0.23% (inactive)
18,O=C(c1ccccc1)N1CCN(Cc2c[nH]c3ccccc23)CC1,-4.61% (inactive)
19,CN(Cc1cnn(C)c1)S(=O)(=O)c1cccc([N+](=O)[O-])c1,2.06% (inactive)
20,COc1ccc(C(=O)Nc2ccc(N3CCCC3)cc2)cc1,13.4% (active)
21,COc1ccc(/C=C2\SC(=O)N(CC(=O)NNC(=O)c3ccccc3O)C2=O)cc1OC,13.8% (active)
22,CC(C)(C)C(=O)n1nc(-c2ccccc2)oc1=O,-3.45% (inactive)
